Test results taken from PubChem BioAssay (NCATS).
Results filed as inconclusive are left out. Calls of active or inactive are those of the source. Unless noted, calls come from the whole dose curve; as a rule, active = well fitted curve in either direction with a large enough effect (not every such curve was filed as active); inconclusive = small, poorly fitted or top-dose-only effect, or another doubt; inactive = flat fitted curve, though single readings scatter.

Legend:
[1] = target: Lysosomal acid glucosylceramidase (Homo sapiens) (UniProt P04062); assay: Glucocerebrosidase-p2 (AID 348; in the data active = potency below about 10 µM; note: potency is the fitted concentration of half-maximal effect); details: purified GBA, blue fluorogenic substrate, 40 min
Lysosomal acid glucosylceramidase (Homo sapiens), sequence (P04062 whole entry, looked up): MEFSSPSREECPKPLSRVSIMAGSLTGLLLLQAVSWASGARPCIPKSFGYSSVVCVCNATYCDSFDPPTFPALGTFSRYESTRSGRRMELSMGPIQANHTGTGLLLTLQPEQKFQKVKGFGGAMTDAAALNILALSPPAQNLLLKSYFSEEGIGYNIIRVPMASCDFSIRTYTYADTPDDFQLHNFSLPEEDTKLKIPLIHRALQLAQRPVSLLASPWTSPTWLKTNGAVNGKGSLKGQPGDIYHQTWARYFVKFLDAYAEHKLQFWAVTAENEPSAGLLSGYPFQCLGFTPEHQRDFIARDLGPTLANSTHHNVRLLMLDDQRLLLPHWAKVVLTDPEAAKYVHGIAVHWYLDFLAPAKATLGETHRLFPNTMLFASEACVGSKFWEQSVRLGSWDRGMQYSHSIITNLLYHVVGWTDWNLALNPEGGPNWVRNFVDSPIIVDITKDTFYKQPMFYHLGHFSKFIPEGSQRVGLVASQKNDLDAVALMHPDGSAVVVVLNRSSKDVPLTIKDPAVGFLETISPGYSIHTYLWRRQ
In short: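 Normal human glucocerebrosidase (0.2 nM) with blue fluorogenic substrate (80 uM final) in citrate/phosphate pH 5.9 with 10mM sodium taurocholate, 0.01% tween-20; 40 min RT, NaOH/glycine stop; fluorescence Ex 365/Em 440; AC50 from a titration from 0.6 nM upwards.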

[2] = AP1 Signaling Pathway (AID 357); details: ME-180 AP-1-bla reporter, EGF-induced, beta-lactamase ratio, 5 h; at 7.69 µM (top of the series) unless noted; note: % is set by controls: 0 for no effect and ±100 for the full control effect
In short: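 ME-180 cells with beta-lactamase reporter under AP-1 response element, stimulated with EC50 EGF; compounds tested in titration series, 5 h at 37 °C. CCF4 substrate added 2.5 h at room temperature; 460/530 nm emission ratio gave %activity and AC50.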

[3] = NFAT Signaling Pathway (AID 444); details: Jurkat NFAT-bla M1, carbachol, beta-lactamase ratio, 5 h; at 7.69 µM (top of the series) unless noted;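 note: carbachol stimulus at about its EC50 of 1 µM final; % is set by controls: 0 for no effect and ±100 for the full control effect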
In short: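 Jurkat cells with NFAT-driven β-lactamase reporter and co-expressed M1 receptor, stimulated with carbachol (final 1 uM, ~EC50), compound titration, 5 h at 37 °C. CCF4 loaded 1 h at RT; 460/530 nm ratio gave %activity and AC50.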

[4] = Stat Signaling Pathway (AID 446); details: ME-180 (cervical carcinoma) SIE beta-lactamase reporter, IL-6 stimulated, 5 h; at 7.69 µM (top of the series) unless noted;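 note: ME-180 cervical cancer cells given 40 pM IL-6 alongside compound; SIE-controlled beta-lactamase reporter measured as 460/530 nm FRET emission ratio; % is set by controls: 0 for no effect and ±100 for the full control effect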
In short: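 Normalization used AC90 stimulation (300 pM IL-6) and AC90 inhibition (125 nM pan-JAK inhibitor at 40 pM IL-6). The underlying signal is SIE-driven beta-lactamase in ME-180 cells after 5 h IL-6 exposure with compound.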

[5] = target: Glucocorticoid receptor (Homo sapiens) (UniProt P04150); assay: GR-GFP Redistribution (AID 450;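 active = compounds whose dose series gives a full or clear partial fitted curve of increased nuclear translocation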; note: potency is the fitted concentration of half-maximal effect); details: U2OS GR-GFP nuclear translocation, laser cytometry, 2 h
Glucocorticoid receptor (Homo sapiens), sequence (P04150 whole entry, looked up, the tested form may be a part): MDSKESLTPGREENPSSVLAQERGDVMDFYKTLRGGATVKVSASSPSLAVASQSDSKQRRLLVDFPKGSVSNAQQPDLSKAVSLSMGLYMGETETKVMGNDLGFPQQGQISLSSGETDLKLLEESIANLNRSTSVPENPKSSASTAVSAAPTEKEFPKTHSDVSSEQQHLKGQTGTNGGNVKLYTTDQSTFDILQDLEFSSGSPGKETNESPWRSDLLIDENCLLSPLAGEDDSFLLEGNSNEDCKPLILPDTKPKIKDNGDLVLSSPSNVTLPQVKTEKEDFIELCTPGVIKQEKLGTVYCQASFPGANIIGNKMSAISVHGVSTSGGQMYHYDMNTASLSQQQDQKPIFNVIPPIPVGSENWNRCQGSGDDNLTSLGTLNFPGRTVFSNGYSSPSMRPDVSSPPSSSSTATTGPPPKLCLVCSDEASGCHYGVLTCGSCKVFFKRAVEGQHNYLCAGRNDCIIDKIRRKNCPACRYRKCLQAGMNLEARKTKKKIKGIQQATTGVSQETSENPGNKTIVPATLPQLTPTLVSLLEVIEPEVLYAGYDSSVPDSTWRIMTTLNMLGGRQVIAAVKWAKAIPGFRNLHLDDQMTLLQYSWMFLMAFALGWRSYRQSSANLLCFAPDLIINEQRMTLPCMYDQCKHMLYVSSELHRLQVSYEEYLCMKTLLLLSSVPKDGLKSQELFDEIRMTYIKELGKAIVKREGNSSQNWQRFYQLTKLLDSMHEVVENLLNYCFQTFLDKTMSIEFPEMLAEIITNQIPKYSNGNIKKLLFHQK

[6] = target: Glucocorticoid receptor (Homo sapiens) (UniProt P04150); assay: GR-EFC Redistribution (AID 451; calls by dose curve; note: potency is the fitted concentration of half-maximal effect); details: CHO-K1 GR-EFC translocation, beta-gal luminescence, 2 h
In short: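 CHO-K1 cells expressing nuclear EA and GR-ED fragments of b-gal; compounds titrated up to 46 uM final, 2 h at 37 C. GR nuclear translocation read as complemented b-gal luminescence after 1 h RT detection.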

[7] = target: Mitogen-activated protein kinase 10 (Mus musculus) (UniProt Q61831); assay: JNK3 AlphaScreen Assay (AID 530); details: JNK3 lysate, c-Jun phosphorylation; series mostly up to 11.4 µM;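 note: kinase came from lysate of stimulated human HepG2 cells; signal reports phosphorylation of biotinylated GST-cJun 1-79 at Ser73 with 10 µM ATP; % is set by controls: 0 for no effect and ±100 for the full control effect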
In short: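 Activity was read by AlphaScreen after JNK3-containing HepG2 lysate (cytokine pre-activated) phosphorylated biotinylated GST-cJun with 10 uM ATP at room temperature. Phospho-Ser73 cJun antibody with Protein-A acceptor beads provided detection.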

[8] = target: 3',5'-cyclic-AMP phosphodiesterase 4B (Homo sapiens) (UniProt Q07343); assay: qHTS Assay for Inhibitors of PDE-IV (AID 607; active = well fitted activation curve with a large enough effect in the main read-out, with a control signal flat, not every such curve was filed as active; note: % of control where 0% means no effect); details: HEK293 ACTOne CNG channel cells, membrane potential fluorescence; series mostly up to 22.9 µM
3',5'-cyclic-AMP phosphodiesterase 4B (Homo sapiens), sequence (Q07343 whole entry, looked up): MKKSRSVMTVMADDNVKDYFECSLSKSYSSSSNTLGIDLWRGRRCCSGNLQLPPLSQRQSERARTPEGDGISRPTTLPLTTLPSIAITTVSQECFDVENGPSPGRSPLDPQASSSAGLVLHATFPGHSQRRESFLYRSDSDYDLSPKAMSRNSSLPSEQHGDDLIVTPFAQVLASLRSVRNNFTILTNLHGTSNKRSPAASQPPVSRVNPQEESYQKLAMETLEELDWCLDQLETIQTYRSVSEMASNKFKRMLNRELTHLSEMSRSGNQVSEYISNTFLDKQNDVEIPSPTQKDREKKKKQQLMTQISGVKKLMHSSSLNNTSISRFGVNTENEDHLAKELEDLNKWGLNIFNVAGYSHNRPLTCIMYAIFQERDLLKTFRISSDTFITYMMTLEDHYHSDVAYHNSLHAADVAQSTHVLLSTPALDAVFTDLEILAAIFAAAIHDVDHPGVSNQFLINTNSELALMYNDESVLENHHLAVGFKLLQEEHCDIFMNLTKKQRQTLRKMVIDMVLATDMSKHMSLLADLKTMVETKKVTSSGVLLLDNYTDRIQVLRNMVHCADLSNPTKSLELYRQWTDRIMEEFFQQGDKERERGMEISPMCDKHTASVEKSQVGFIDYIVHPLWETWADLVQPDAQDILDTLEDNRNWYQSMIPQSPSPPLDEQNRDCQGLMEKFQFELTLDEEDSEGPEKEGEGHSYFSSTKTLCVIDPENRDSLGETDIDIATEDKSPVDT
In short: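 HEK293 ACTOne cells with CNG channel (1000/well), endogenous PDE4; membrane potential dye, compounds up to 22.9 uM final. Fluorescence Ex 535/Em 590; RO 20-1724 (100 uM final) as reference.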

N=C(N)SCCON1C(=O)c2ccccc2C1=O
inactive: Potency [1] > 11.4 µM | activity change, negative = inhibition [2] 5.96% | activity change, negative = inhibition [3] -3.83% | activity, negative = inhibition [4] -5.8% | Potency [5] > 46 µM | Potency [6] > 9.22 µM | Potency [7] | Potency [8]

O=C(O)c1ccc(C(=O)O)c(C(=O)Nc2ccc3c(c2)Cc2ccccc2-3)c1
inactive: Potency [1] > 11.4 µM | activity change, negative = inhibition [2] 5.18% | activity change, negative = inhibition [3] 4.14% | activity, negative = inhibition [4] -0.756% | Potency [5] > 46 µM | Potency [6] > 9.22 µM | Potency [7] | Potency [8]

NNC(=O)c1ccc(OCc2nc3ccccc3[nH]2)cc1
inactive: Potency [1] > 11.4 µM | activity change, negative = inhibition [2] -12.3% | activity change, negative = inhibition [3] 13.6% | activity, negative = inhibition [4] -6.78% | Potency [5] > 46 µM | Potency [6] > 9.22 µM | Potency [7] | Potency [8]

O=C(Nc1ccc(-c2cn3ccccc3n2)cc1)c1cc(Br)ccc1O
inactive: Potency [1] > 11.4 µM | activity change, negative = inhibition [2] -0.171% | activity change, negative = inhibition [3] 1.22% | activity, negative = inhibition [4] -0.935% | Potency [5] > 46 µM | Potency [6] > 9.22 µM | Potency [7] | Potency [8]

O=S(=O)(c1ccc2ccccc2c1)N1CCN(S(=O)(=O)c2ccc3ccccc3c2)CC1
inactive: Potency [1] > 11.4 µM | activity change, negative = inhibition [2] -2.95% | activity change, negative = inhibition [3] -5.78% | activity, negative = inhibition [4] 0.106% | Potency [5] > 46 µM | Potency [6] > 9.22 µM | Potency [7] | Potency [8]

CSCC[C@@H](C(=O)O)N(C)C
inactive: Potency [1] > 11.4 µM | activity change, negative = inhibition [2] 3.21% | activity change, negative = inhibition [3] 7.85% | activity, negative = inhibition [4] 2.15% | Potency [5] > 46 µM | Potency [6] > 9.22 µM | Potency [7] | Potency [8]

O=C(O)C[C@@H](C(=O)O)C1c2ccccc2-c2ccccc21
inactive: Potency [1] > 11.4 µM | activity change, negative = inhibition [2] -0.496% | activity change, negative = inhibition [3] -1.69% | activity, negative = inhibition [4] -5.83% | Potency [5] > 46 µM | Potency [6] > 9.22 µM | Potency [7] | Potency [8]

CN(C)C[C@@H](O)c1ccc(Cl)c2ccccc12
inactive: Potency [1] > 11.4 µM | activity change, negative = inhibition [2] 13.3% | activity change, negative = inhibition [3] -4.99% | activity, negative = inhibition [4] 18.4% | Potency [5] > 46 µM | Potency [6] > 9.22 µM | Potency [7] | Potency [8]

O=C(CN1C(=O)c2ccccc2C1=O)[C@@H](O)CN1C(=O)c2ccccc2C1=O
inactive: Potency [1] > 11.4 µM | activity change, negative = inhibition [2] -10.3% | activity change, negative = inhibition [3] 13.9% | activity, negative = inhibition [4] -0.0648% | Potency [5] > 46 µM | Potency [6] > 9.22 µM | Potency [7] | Potency [8]

O=C(O)C[C@H](Sc1ccccc1)c1ccccc1
inactive: Potency [1] > 11.4 µM | activity change, negative = inhibition [2] 7.59% | activity change, negative = inhibition [3] 8.06% | activity, negative = inhibition [4] -24.9% | Potency [5] > 46 µM | Potency [6] > 9.22 µM | Potency [7] | Potency [8]

O=C(O)CN(CC(=O)O)c1ccccc1
inactive: Potency [1] > 11.4 µM | activity change, negative = inhibition [2] 7.7% | activity change, negative = inhibition [3] 8.14% | activity, negative = inhibition [4] 13.6% | Potency [5] > 46 µM | Potency [6] > 9.22 µM | Potency [7] | Potency [8]

O=C(O)[C@@H]1CCCN1Cc1cc2ccccc2c2ccccc12
inactive: Potency [1] > 11.4 µM | activity change, negative = inhibition [2] 21.6% | activity change, negative = inhibition [3] 17.3% | activity, negative = inhibition [4] 2.3% | Potency [5] > 46 µM | Potency [6] > 9.22 µM | Potency [7] | Potency [8]

C[C@H](CCC(=O)O)[C@H]1CC[C@@H]2[C@@H]3CC[C@H]4C[C@@H](O)CC[C@@]4(C)[C@@H]3C[C@H](O)[C@@]21C
inactive: Potency [1] > 11.4 µM | activity change, negative = inhibition [2] 4.11% | activity change, negative = inhibition [3] 27.2% | activity, negative = inhibition [4] 2.1% | Potency [5] > 46 µM | Potency [6] > 9.22 µM | Potency [7] | Potency [8]

N#CCCn1c(=O)c(-c2ccccc2)nc2cnc(Oc3ccccc3)nc21
inactive: Potency [1] > 11.4 µM | activity change, negative = inhibition [2] -22.6% | activity change, negative = inhibition [3] -4.58% | activity, negative = inhibition [4] 2.8% | Potency [5] > 9.22 µM | Potency [6] > 46 µM | Potency [7] | Potency [8]

NC(=O)C/C=C\CC(N)=O
inactive: Potency [1] > 11.4 µM | activity change, negative = inhibition [2] 1.15% | activity change, negative = inhibition [3] 10.3% | activity, negative = inhibition [4] -3.27% | Potency [5] > 46 µM | Potency [6] > 9.22 µM | Potency [7] | Potency [8]

CN1CCN(CC(=O)Nc2cccc3ccccc23)CC1
inactive: Potency [1] > 11.4 µM | activity change, negative = inhibition [2] -2.71% | activity change, negative = inhibition [3] 5.99% | activity, negative = inhibition [4] 15.2% | Potency [5] > 46 µM | Potency [6] > 9.22 µM | Potency [7] | Potency [8]

Cc1nc2sc3c(c2c(=O)[nH]1)CCCC3
inactive: Potency [1] > 11.4 µM | activity change, negative = inhibition [2] 10.8% | activity change, negative = inhibition [3] -6.08% | activity, negative = inhibition [4] 6.96% | Potency [5] > 46 µM | Potency [6] > 9.22 µM | Potency [7] | Potency [8]
